Source: PubChem BioAssay
Sampled rows, rich in hits. Any-hit rate of the full collection: about 0.81%.
PTAP TSG101 blk – blocks PTAP/TSG101 interaction to inhibit HIV-1 budding; Q99816; Fluorescence polarization, FITC-PTAP peptide / Tsg101 binding; Potency, µM (top dose mostly 115 µM), actives largely listed as inhibitors; 340,000 tested, under 10 active; AID 493005; active = well fitted inhibition curve with a large enough effect in the main read-out, with a control signal flat, not every such curve was filed as active; inconclusive = small, poorly fitted or top-dose-only effect, or effect the other way, or a change in a side signal; inactive = no such curve, though single readings can be large or run the other way
Target sequence (Q99816 whole entry, looked up): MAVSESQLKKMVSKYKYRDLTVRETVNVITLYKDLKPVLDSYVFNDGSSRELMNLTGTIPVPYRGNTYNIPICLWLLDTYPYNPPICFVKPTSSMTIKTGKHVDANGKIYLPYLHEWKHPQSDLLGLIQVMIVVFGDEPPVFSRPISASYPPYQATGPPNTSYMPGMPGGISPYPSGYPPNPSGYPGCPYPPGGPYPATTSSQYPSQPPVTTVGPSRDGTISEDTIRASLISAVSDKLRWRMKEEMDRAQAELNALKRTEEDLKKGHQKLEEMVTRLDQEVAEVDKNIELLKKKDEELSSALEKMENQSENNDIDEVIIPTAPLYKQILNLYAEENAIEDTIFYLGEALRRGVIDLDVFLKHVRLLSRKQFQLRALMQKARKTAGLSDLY
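Compounds were pin-transferred onto Tsg101 binding domain (10 uM final) in HEPES pH 7.5 buffer, then FITC-PTAP peptide was added at 50 nM final. After 20 min at RT, polarization reported peptide displacement across a qHTS concentration series.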
TRPML1 ag – agonists of human TRPML1 channel. Q9GZU1. TRPML1-expressing cells, Ca2+ dye fluorescence, FDSS. activation, % (no concentration beside the values). 0.12% of 410,000 active; in the data active = activation above about 50%; inconclusive = mostly about 30% to 49%
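TRPML1-DL cells, Tet-induced overnight (~16 h, 37 degrees C), loaded 45-90 min at room temperature with Ca8 no-wash calcium dye plus quencher. FDSS fluorescence: 10 s baseline, compound pin-transfer, 110 s agonist read, then EC80 54-4 (4uM final) and 110 s antagonist read.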
TRHR PAM – allosteric enhancers of human TRH receptor. P34981. TRHR cells, fluo-8 calcium fluorescence, EC20 TRH enhancement. AID 493056. enhancement, % at 2 µM. 0.66% of 360,000 active; in the data active = enhancement above about 30%
Target sequence (P34981 whole entry, looked up): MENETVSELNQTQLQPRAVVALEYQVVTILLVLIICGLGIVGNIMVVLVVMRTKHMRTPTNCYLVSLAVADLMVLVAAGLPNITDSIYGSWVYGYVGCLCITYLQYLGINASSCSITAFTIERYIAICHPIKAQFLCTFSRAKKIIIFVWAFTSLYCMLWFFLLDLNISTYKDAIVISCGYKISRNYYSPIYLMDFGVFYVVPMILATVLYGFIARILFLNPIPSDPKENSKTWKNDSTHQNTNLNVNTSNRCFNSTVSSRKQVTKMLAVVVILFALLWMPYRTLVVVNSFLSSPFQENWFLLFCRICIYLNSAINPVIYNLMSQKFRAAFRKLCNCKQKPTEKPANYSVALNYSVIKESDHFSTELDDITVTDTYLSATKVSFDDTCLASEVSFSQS
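TRHR-expressing cells loaded with fluo-8 calcium dye were read kinetically (ex 480/em 530) during compound addition, then stimulated with an EC20 of TRH (10 nM final). Enhancement of the Gq-mediated intracellular calcium response was scored.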
TRPML1 inh – inhibitors of human TRPML1 channel | TRPML1-inducible cells, Ca2+ dye fluorescence, FDSS; stronger effect = lower value; inhibition of EC80 agonist-evoked calcium signal | Q9GZU1 | activity change, negative = inhibition, % (concentration not given with the values) | 0.02% of 390,000 active; in the data active = activity change below about -50%; inconclusive = between about -30% and that limit;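 also: stimulus is agonist 54-4 at its EC80 concentration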
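TRPML1-DL cells, Tet-induced overnight (~16 h, 37 °C) at 1,500 cells/well, were loaded with Ca8 no-wash dye plus quencher for 45-90 min at room temperature. Compounds were pinned during FDSS kinetic reading; agonist 54-4 at EC80 (4 uM final) then added.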
TRHR agonist – agonists of human TRH receptor | P34981 | activation, % at 2 µM | TRHR cells, calcium flux fluo-8, FDSS agonist mode | AID 493084 | 0.18% of 360,000 active; in the data active = activation above about 30%
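TRHR-expressing cells, plated overnight in medium with 10% serum, were loaded with fluo-8 calcium dye at room temperature. After a 10 s baseline, library compound was pin-added and calcium release was recorded kinetically (ex 480/em 530) as agonist response.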
Large screens that a line does not name were inactive; ! = not active in a repeat.

CC(=O)Nc1sc(N/N=C\c2ccc(O)cc2)nc1-c1cccs1	none
COc1ccccc1NC(=O)C1CCCN(S(=O)(=O)c2ccc3[nH]c(=O)ccc3c2)C1 (configuration not stated)	none
CC1(C)C2([N+](=O)[O-])CN3CC1([N+](=O)[O-])CN(C2)C3C(O)C(O)C(O)CO (configuration not stated)	TRHR PAM 31.2
Cc1ccc(-c2cn3nc(N4CCCC(C(=O)NCc5ccccc5F)C4)sc3n2)cc1 (configuration not stated)	TRHR PAM 30.4 (no result: PTAP TSG101 blk)
O=S(=O)(c1cccc(F)c1)N1CCN(S(=O)(=O)c2ccc3c(c2)OCCO3)CC1	none (no result: PTAP TSG101 blk, TRPML1 ag, TRPML1 inh)
CC(C)(C)CN1CCNC(=O)C1CC(=O)NCCc1cnn(-c2ccccc2)c1 (configuration not stated)	none
Cc1ccc2c(C(=O)CNc3nccs3)c[nH]c2c1	none (no result: PTAP TSG101 blk, TRHR PAM, TRPML1 inh, TRHR agonist)
O=C(COc1ccc(Cl)cc1Cl)NCC(=O)N/N=C/c1c[nH]c2ccccc12	TRHR PAM 35
CCCCNc1ccc2c3c(cccc13)C(=O)N(CCCC)C2=O	PTAP TSG101 blk inconclusive, TRPML1 ag 109.8, TRHR agonist 285.8
COc1ccc(C)cc1NC(=O)C1CCCN(S(=O)(=O)c2ccc3[nH]c(=O)ccc3c2)C1 (configuration not stated)	TRHR PAM 46.8!
Cc1cc2oc(C(=O)Nc3ccc(S(=O)(=O)N(C)Cc4ccccc4)cc3)cc(=O)c2cc1C	TRHR PAM 30.9 (no result: PTAP TSG101 blk)
Cc1ccc(S(=O)(=O)CCC(=O)c2ccc(O)cc2O)cc1	none
CCOC(=O)C1(CC2CCCCO2)CCN(Cc2cc3ccccc3[nH]2)CC1 (configuration not stated)	TRPML1 ag 94.9
Cc1cc(C)cc(Oc2nc3c(C)cccn3c(=O)c2/C=C(\C#N)c2nc3ccccc3s2)c1	TRHR PAM 53.9 (no result: PTAP TSG101 blk)
CCN(CC)c1ccc2cc(-c3nc(-c4ccccc4)no3)c(=O)oc2c1	TRHR agonist 55.4 (no result: PTAP TSG101 blk)
CN(C)CCCN1C(=O)c2cccc3c(Br)ccc(c23)C1=O	PTAP TSG101 blk inconclusive
Cc1oc(-c2cccc(F)c2)nc1CN1CCCN(C(=O)c2ccco2)CC1	none
O=C(NCC1CCCO1)c1ccc(NC(=O)c2cc(F)c(F)cc2Cl)cc1 (configuration not stated)	TRHR PAM 33
COc1ccc(/C(C)=N/Nc2cccc(C(=O)O)c2)cc1OC	none
CCOC(=O)CCC(NC(=O)CCC(=O)NC(CCC(=O)OCC)C(=O)OCC)C(=O)OCC (configuration not stated)	TRHR PAM 30.6
Cc1cc(OCCn2ccnc2)cc(C(C)C)c1	none
CSc1cccc(NC(=O)N2CCN(C)CC2)c1	TRHR PAM 36.5
CN(C)c1ccc(/C=C/c2sc3ccccc3[n+]2Cc2ccccc2)cc1	none (no result: PTAP TSG101 blk, TRHR PAM, TRPML1 inh, TRHR agonist)
CCCN1C(=O)c2cccc3c(N4CCCCC4)ccc(c23)C1=O	PTAP TSG101 blk inconclusive
Cc1cc(C)cc(OCCn2ccnc2)c1	TRHR PAM 35
Cc1nn(C)c(C)c1N1C(=O)c2cccc3c(N)ccc(c23)C1=O	PTAP TSG101 blk inconclusive, TRPML1 ag 94.0, TRHR agonist 135.2
CS(=O)(=O)c1ccc(/C=C2\C=Cc3ccccc32)cc1	none (no result: PTAP TSG101 blk, TRHR PAM, TRPML1 inh, TRHR agonist)
COc1ccc(OC)c(C(=O)c2coc3ccc(O)cc23)c1	TRHR PAM 40.1
CN(C)c1ccc(/C=C2\SC(=S)N(Nc3ncc(C(F)(F)F)cc3Cl)C2=O)cc1	PTAP TSG101 blk inconclusive, TRPML1 ag 52.8, TRHR agonist 79.8
O=C(c1ccc([N+](=O)[O-])cc1)N(Cc1ccc(Cl)cc1)N1C(=O)CCCC1=O	TRHR agonist 36.0
O=C(c1cnn2c1NC(=C1CC1)C=C2C(F)F)N1CCc2ccccc21	none (no result: PTAP TSG101 blk, TRHR PAM, TRPML1 inh, TRHR agonist)
O=C(CN1N=C(c2ccc(Cl)cc2)CCC1=O)NCCc1ccc(Cl)cc1	none (no result: PTAP TSG101 blk)
CNc1ccc(C=C2C=CC=C2)cc1	none (no result: PTAP TSG101 blk, TRHR PAM, TRPML1 inh, TRHR agonist)
COc1cc(/C=C2/SC(=Nc3ccc(O)cc3)NC2=O)cc(OC)c1O	TRHR agonist 69.8
Cc1c(C(=O)O)sc2nc(-c3cccs3)cc(C(F)(F)F)c12	none
O=c1nc2n(c3ccccc13)Cc1ccccc1-2	none (no result: PTAP TSG101 blk, TRPML1 ag, TRPML1 inh)
COc1ccc(N(CC(=O)Nc2cccc(OC)c2)S(=O)(=O)c2c(C)nn(C)c2C)cc1	none
CCCCCC[n+]1ccccc1/C=C/c1ccc(N(C)C)cc1	TRPML1 ag 69 (no result: PTAP TSG101 blk, TRHR PAM, TRHR agonist)
COc1ccc(C(=O)NCC(=O)OCC(=O)N2CCCc3ccccc32)cc1	TRHR PAM 37.1
Cc1cc2c(s1)c1cnn(Cc3ccc(F)c(Cl)c3)c(=O)c1n2C	none (no result: PTAP TSG101 blk, TRPML1 ag, TRPML1 inh)
CN1CCN(CC(=O)NC(=O)NC2CCCCC2)CC1	none
CC(C)CC(c1nnnn1Cc1cccs1)N1CCN(c2nc3ccccc3s2)CC1 (configuration not stated)	TRPML1 ag 73.8
Cc1ccc(C(=O)NNC(=O)CCOc2cccc(C)c2)cc1	none
CC(=O)c1ccc(N2CCN(C(=O)Cc3ccccc3)CC2)c(F)c1	none
CCOC(=O)c1ccc2c(c1)N(CC(=O)N1CCCC1)C(=O)C(C)(C)O2	TRHR PAM 35.7
Cc1ccc(Nc2nnc(-c3cc4c(ccc5ccccc54)oc3=O)s2)cc1	none (no result: PTAP TSG101 blk)
O=C(Nc1ccc(F)cc1)Nc1ccc2c(c1)CCC2	TRHR PAM 35.2
CCN(CC)c1ccc2cc(-c3nnc(Nc4ccc(C)cc4)s3)c(=O)oc2c1	TRPML1 ag 67.1, TRHR agonist 159.5 (no result: PTAP TSG101 blk)
CCOC(=O)C1CCN(S(=O)(=O)c2ccc(C)c(C)c2)CC1	TRHR PAM 32.1
COc1cc2nc(N3CCN(C)CC3)nc(NC(C)C)c2cc1OC	none (no result: PTAP TSG101 blk, TRHR PAM, TRPML1 inh, TRHR agonist)
COc1ccc2nc(NC(=O)CSC3=NCCS3)sc2c1	none
O=C(N/N=C/c1ccc(OC(F)F)cc1)c1cc[n+]([O-])cc1	TRHR PAM 33.7
C[N+](C)(C)c1ccc(/C=C2\C=Cc3ccccc32)cc1	none (no result: PTAP TSG101 blk, TRHR PAM, TRPML1 inh, TRHR agonist)
CCOC(=O)C1=C(C)NC2=C(C(=O)CCC2)C1c1ccc(O)c(OCC)c1 (configuration not stated)	TRHR PAM 34.1
CN(Cc1ccccc1)C(=O)c1nc2ccccn2c1CNCCn1cccn1	TRHR PAM 34.4
CCN1C(=O)c2cccc3c(N)ccc(c23)C1=O	PTAP TSG101 blk inconclusive, TRHR PAM 60.1, TRHR agonist 283.7
CCN(CC)c1ccc(/C=C/c2ccc3ccccc3n2)cc1	none (no result: PTAP TSG101 blk, TRHR PAM, TRPML1 inh, TRHR agonist)
Fc1ccccc1OCCn1c(=S)[nH]c2ccccc21	TRHR PAM 37.3
Cc1ccc(NC(=O)Cc2coc3ccc(C(C)C)cc23)cc1Cl	none (no result: PTAP TSG101 blk)
COc1ccc(NC(=O)Nc2cn(CC(C)C)c(=O)c3ccccc23)c(OC)c1	none (no result: PTAP TSG101 blk)
